TGFb inhibitor: inhibitors of TGF-b signaling | Potency, µM (highest dose often 46.1 µM), inactives show top-dose activity, negative = inhibition, most hits filed as inhibitors | actives 1.2% (n = 410,000) | HepG2 CAGA-GFP TGF-b/SMAD3 reporter, GFP fluorescence, 18 h; TGF-beta stimulated, 500 pg/mL final; further: on the % scale 0 is the no-effect control and ±100 the full control effect; nearly all actives have a fitted effect of over 65% in size
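Using HEPG2 CAGA-GFP reporter cells at 1000 cells/well, we pinned test compounds, stimulated with recombinant TGF-beta (500 pg/mL final) and measured total well GFP after 18 h.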
TDP1 cell CPT: DT40-hTDP1 cell growth loss with CPT | chicken DT40 Tdp1-/-;hTDP1 cells + 20 nM CPT, ATP luminescence, 48 h | Potency, µM (top dose mostly 46.2 µM), inactives show top-dose activity change, negative = growth inhibition, usual class: inhibitors | actives 12% (n = 420,000); further: on the % scale 0 is the no-effect control and ±100 the full control effect; nearly all actives have a fitted effect of over 55% in size
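Cell growth measured by CellTiter-Glo luminescence after a minimum 48 h, 37 C compound exposure with 20 nM CPT in Tdp1-knockout DT40 cells stably expressing hTDP1, seeded 400/well; qHTS titration format.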
HT1080-NT tox: kills 2HG-producing HT-1080-NT fibrosarcoma cells; actives 1.6% (n = 360,000); HT-1080-NT fibrosarcoma viability, CellTiter-Glo ATP luminescence, 48 h; Potency, µM (series often up to 46.1 µM), without a hit: at the highest dose activity, negative = less viability, usual class: cytotoxic; AID 686970;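 further: NT is the 2HG producing partner of a matched IDH1 knockdown line; 0% = DMSO-treated cells and -100% = media-only wells without cells; nearly all actives have a fitted effect of over 55% in size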
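Viability of the 2HG-overproducing fibrosarcoma line after 48 hours of compound exposure at 37 degrees C was determined by luminescence with CellTiter-Glo, and concentration-effect curves were then fitted and categorized.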
HT1080 IDH1KD tx: kills HT-1080 cells with IDH1 knockdown; actives 2% (n = 360,000); Potency, µM (top dose mostly 46.1 µM), inactives show at the highest dose activity, negative = toxicity, actives largely listed as cytotoxic; HT-1080 IDH1 knockdown viability, ATP luminescence, 48 h;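 further: 0% = DMSO wells and -100% = cell-free medium wells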
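Assay cells: HT-1080 with IDH1 knockdown, 750 per well, RPMI/5% FBS. Exposure: 48 h at 37 °C following 2 h pre-incubation. Read: CellTiter-Glo luminescence; fitted concentration-response, curve class assigned.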
TDP1 cell noCPT: qHTS for Inhibitors of human tyrosyl-DNA phosphodiesterase 1 (TDP1): qHTS in cells in absence of CPT; DT40 Tdp1-/- hTDP1 cells, no CPT, ATP luminescence, 48 h; Potency, µM (top dose mostly 46.2 µM), for inactives: at the top dose activity change, negative = growth inhibition, most hits filed as inhibitors; actives 15% (n = 420,000); further: on the % scale 0 is the no-effect control and ±100 the full control effect; nearly all actives have a fitted effect of over 55% in size
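Growth of hTDP1-complemented DT40 Tdp1-knockout cells is measured by ATP luminescence after at least 48 hr compound exposure at 37 °C, with DMSO substituting for the 20 nM CPT used in the parallel screen.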
HepG2 viability: counter-screen for TGF-b inhibitors: cytotoxicity in HepG2 cells; actives 0.76% (n = 410,000); AID 588856; Potency, µM (highest dose often 46.1 µM), inactives show top-dose activity change, negative = cytotoxicity, hits mostly cytotoxic; HepG2 CAGA-GFP viability, ATP luminescence, 18 h
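HepG2 CAGA-GFP cells (1000/well, DMEM with 1% FBS) received compound, then TGF-beta at 500 pg/mL final, and were incubated 18 hours at 37 degrees C. Viability was read by CellTiter-Glo luminescence. Media-only wells were set as complete cell-killing and DMSO as no toxicity.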
Starred values were filed as active, the others as inactive; ? = inconclusive; nt = not tested or not shown; [ ] = another dose, or the depositor's remark. The list is not random: actives were taken first. Their share in the collection is about 17%. The call rests on the fitted dose curve; in most records, active means well fitted curve in the direction sought with a large enough effect; inconclusive means small, poorly fitted or top-dose-only effect, or another doubt; inactive means no such curve, though single readings can be large; an effect the other way counts as inactive or inconclusive. Potency means the concentration at half of the fitted maximal effect.

SMILES	TGFb inhibitor	TDP1 cell CPT	HT1080-NT tox	HT1080 IDH1KD tx	TDP1 cell noCPT	HepG2 viability
CC(C)CN(C(=O)COC(=O)Cc1ccc(Cl)cc1)c1c(N)n(Cc2ccccc2)c(=O)[nH]c1=O	?	?	26µM*	23µM*	?	-103%
Cc1cc2oc(=O)cc(-c3cc4ccccc4o3)c2cc1O	0%	26µM*	4%	0%	23µM*	-20%
CCn1c(SCC(=O)Nc2ccc3c(c2)OCO3)nnc1-c1ccccc1O	-4%	15%	4%	-4%	-17%	5%
c1ccc(COC(CN2CCCCCC2)CN2CCCCCC2)cc1	2%	10µM*	-5%	-7%	21µM*	-26%
CC1CCN(c2oc(/C=C/c3ccc(F)cc3)nc2C#N)CC1	9%	?	nt	nt	15µM*	-6%
COc1ccc(-c2cn3cccnc3n2)cc1NC(=O)C1CC1	14%	0%	15%	5%	4%	-2%
O=C(CCSCc1cccc(F)c1)NCc1ccc(F)cc1	-5%	?	0%	5%	18µM*	-14%
Oc1ccc(Nc2nc(-c3ccccc3O)nc3ccccc23)cc1	?	?	?	-28%	?	-39%
COc1ccc(-n2nnnc2C2CCN(S(=O)(=O)c3cc(Cl)ccc3OC)CC2)cc1	?	13µM*	nt	nt	18µM*	-20%
O=c1/c(=C/c2ccco2)sc2nc(-c3ccccc3Br)nn12	1%	1%	0%	13%	-10%	-2%
CC(C)CN(C(=O)COC(=O)c1cccc2ccccc12)c1c(N)n(Cc2ccccc2)c(=O)[nH]c1=O	-8%	?	0%	1%	16µM*	1%
CC1CCCC(C)N1C(=O)COC(=O)CCC(=O)c1ccc(F)cc1 (configuration not stated)	0%	-29%	4%	4%	?	-9%
Cn1c(SCC(=O)N2CCCc3ccccc32)nc2cccnc21	-1%	?	0%	-12%	?	-12%
CCn1c(SCc2nc(-c3cccs3)no2)nnc1-c1c[nH]c2ccccc12	?	?	-21%	?	23µM*	-25%
CC(C)C[C@H](NC(=O)c1nc[nH]c1C(=O)NC(c1ccccc1)c1ccccc1)C(=O)OC(C)(C)C	?	4.1µM*	26µM*	21µM*	18µM*	0%
COc1cccc(S(=O)(=O)N2CCN(c3nc(-c4cccs4)nc4ccccc34)CC2)c1	nt	14µM*	11%	0%	10µM*	nt
COc1ccc(OC)c2c1sc(=NC(=O)C1CCCCC1)n2C	-1%	-1%	21%	19%	-23%	1%
O=C(NCC1Cc2cc(-c3cnc4ccccc4c3)cc(F)c2O1)c1cnsn1 (configuration not stated)	nt	?	nt	nt	-19%	nt
Cc1cc2nc(-c3ccc(SCc4ccccc4C#N)nc3)[nH]c2cc1C	-1%	?	?	-25%	16µM*	-26%
CCC(=O)C1=C(c2ccc(F)cc2)N(C(=O)CC)n2cnnc2S1	?	18µM*	nt	nt	13µM*	-85%
Cc1ccc(-c2cccc(C3CC=CC4C3C(=O)N(Cc3ccccc3)C4c3ccc4ccccc4c3)c2)cc1 (configuration not stated)	?	18µM*	-1%	-2%	13µM*	1%
COC(=O)[C@H](C)NC(=O)Nc1cc(Cl)ccc1C	0%	1%	8%	-5%	-7%	-19%
COc1cc(OC)c(NC(=O)C2=C(C)C(=O)OC23CCN(C(C)=O)CC3)cc1Cl	0%	11%	nt	nt	6%	4%
CC12CCC(=O)N1C(C(=O)Nc1cccc(S(=O)(=O)N3CCCCCC3)c1)CS2 (configuration not stated)	10%	-24%	-2%	-6%	?	-70%
CN(C)CCCNC(=O)c1cc(C(=O)c2cccc(Cl)c2Cl)c[nH]1	8%	8%	-23%	-26%	?	-3%
SMILES	TGFb inhibitor	TDP1 cell CPT	HT1080-NT tox	HT1080 IDH1KD tx	TDP1 cell noCPT	HepG2 viability
COCCn1c(=O)c(-c2cccs2)nc2cnc(N3CCOCC3)nc21	nt	-1%	nt	nt	29%	nt
Cc1ccc(N(CC(=O)NC(C)c2ccccc2)S(=O)(=O)c2c(C)noc2C)cc1 (configuration not stated)	?	?	0%	12%	16µM*	-26%
CCc1ccccc1NC(=O)Cn1ncc2c(C)n(Cc3ccccc3F)c(C)c2c1=O	-3%	?	nt	nt	?	-6%
CC(C)c1ccc(NC(=O)C2(C)Cc3c(-c4ccc(N(C)C)cc4)ccnc3O2)cc1 (configuration not stated)	-6%	?	17%	28%	16µM*	0%
O=C(Nc1ccc2oc(-c3cccc(Cl)c3Cl)nc2c1)c1cccc(Br)c1	1%	13µM*	nt	nt	?	-1%
CC(C)n1c(N2CCN(CC(=O)Nc3ccc4c(c3)OCCO4)CC2)nc2ccccc21	?	?	2%	1%	?	-2%
Cc1ccc2sc(N(CCCN(C)C)C(=O)c3ccc(S(=O)(=O)N(C)C4CCCCC4)cc3)nc2c1C	?	9.2µM*	-12%	?	5.8µM*	-112%
NC(=O)c1nsc(C(=O)N(c2ccccc2)C(C(=O)NCC2CCCO2)c2ccc(F)cc2)c1N (configuration not stated)	-1%	?	-15%	-3%	?	-31%

Source: PubChem
